According to PubChem BioAssay (EPA / NIEHS):
Results filed as inconclusive are left out. Activity calls are given as the source filed them. How the source made its calls, unless noted: active means hit-call score of the fitted dose curve at least 0.9, where 1 is the maximum; inactive means score below 0.9.

Legend:
[1] = biological target: Retinoic acid receptor RXR-alpha (Homo sapiens) (UniProt P19793); assay: ATG_RXRa_TRANS: Attagene TRANS-FACTORIAL HepG2 Assay for human Retinoid X Receptor alpha (RXRa) (AID 2283012; active means hit-call score of the fitted dose curve at least 0.9, where 1 is the maximum)
Sequence of Retinoic acid receptor RXR-alpha (Homo sapiens) (P19793 whole entry, looked up, the tested form may be a part): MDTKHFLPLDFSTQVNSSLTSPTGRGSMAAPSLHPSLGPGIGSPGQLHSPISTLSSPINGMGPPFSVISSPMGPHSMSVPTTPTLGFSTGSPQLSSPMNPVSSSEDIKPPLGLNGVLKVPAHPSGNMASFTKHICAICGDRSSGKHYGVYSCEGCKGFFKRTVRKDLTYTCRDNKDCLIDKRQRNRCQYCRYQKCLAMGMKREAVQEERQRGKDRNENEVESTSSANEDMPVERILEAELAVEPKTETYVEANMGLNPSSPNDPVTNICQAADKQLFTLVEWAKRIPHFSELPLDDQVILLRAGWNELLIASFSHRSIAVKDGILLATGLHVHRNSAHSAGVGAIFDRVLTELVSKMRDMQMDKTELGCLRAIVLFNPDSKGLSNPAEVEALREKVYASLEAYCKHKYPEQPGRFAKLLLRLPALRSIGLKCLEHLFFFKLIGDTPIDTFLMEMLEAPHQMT
Outline: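 HepG2 cells transiently transfected with multiplexed GAL4-UAS reporter units and chimeric NR-GAL4 fusions, dosed 24 h. Reporter mRNA measured by RT-PCR, FAM labelling, HpaI digestion and capillary electrophoresis; gain-of-signal fitted relative to DMSO baseline.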

[2] = read-out: E-selectin (Homo sapiens) (UniProt P16581); assay: BSK_3C_Eselectin: BioMAP Diversity Plus: 3C Assay for Eselectin Biomarker Activity (AID 2283015); details: primary human endothelial cells (HUVEC); actives raise or lower the signal;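 further: cell surface E-selectin protein quantified by ELISA 24 h after dosing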
Outline: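 Human vascular endothelium from umbilical vein is exposed to test chemicals for 24 h. E-selectin levels are read by ELISA and compared with DMSO controls.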

[3] = read-out: Interleukin-1 alpha (IL1a), IL1A (gene 3552); assay: BSK_BE3C_IL1a: BioMAP Diversity Plus: BE3C Assay for Interleukin-1 alpha (IL1a) Biomarker Activity (AID 2283016); details: primary human bronchial epithelial cells; actives raise or lower the signal
Outline: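 Human primary bronchial epithelial cells (BE3C system) were dosed with compound and IL-1a measured by ELISA 24 h later. Activity was fitted bidirectionally against DMSO baseline; cytotoxicity was tracked in parallel cultures by SRB total-protein staining.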

[4] = read-out: Monocyte Chemoattractant Protein-1 (MCP1), CCL2 (gene 6347); assay: BSK_3C_MCP1: BioMAP Diversity Plus: 3C Assay for Monocyte Chemoattractant Protein-1 (MCP1) Biomarker Activity (AID 2283017); details: primary human endothelial cells (HUVEC); actives raise or lower the signal
Outline: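 Endothelial cells from human umbilical vein are dosed with chemical, cultured 24 h, then assayed for MCP-1 by ELISA; both increases and decreases are modelled against DMSO controls.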

[5] = read-out: Monocyte Chemoattractant Protein-1 (MCP1), CCL2 (gene 6347); assay: BSK_4H_MCP1: BioMAP Diversity Plus: 4H Assay for Monocyte Chemoattractant Protein-1 (MCP1) Biomarker Activity (AID 2283018); details: primary human endothelial cells (HUVEC); actives raise or lower the signal
Outline: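 Human umbilical vein endothelial cells (4H system) dosed with chemical; MCP-1 measured by ELISA 24 h after dosing. Bidirectional curve fitting against DMSO negative control as baseline; parallel SRB total-protein staining tracks overt cytotoxicity.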

[6] = read-out: Human Leukocyte Antigen - DR isotype (HLADR), HLA-DRA (gene 3122); assay: BSK_3C_HLADR: BioMAP Diversity Plus: 3C Assay for Human Leukocyte Antigen - DR isotype (HLADR) Biomarker Activity (AID 2283019); details: primary human endothelial cells (HUVEC); actives raise or lower the signal;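 on outcome: ELISA of cell-surface HLA-DR on HUVEC 24 h after dosing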
Outline: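 Endothelial cells from human umbilical vein are treated with test chemical; after 24 h, HLA-DR levels are measured by ELISA. Data are fitted in both directions using DMSO as the baseline.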

[7] = read-out: Interleukin-8 (IL8), CXCL8 (gene 3576); assay: BSK_3C_IL8: BioMAP Diversity Plus: 3C Assay for Interleukin-8 (IL8) Biomarker Activity (AID 2283020); details: primary human endothelial cells (HUVEC); actives raise or lower the signal
Outline: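 Primary human umbilical vein endothelial cells (3C system) were exposed to test chemical for 24 h, then IL-8 was quantified by ELISA. Responses were fitted bidirectionally against DMSO vehicle as baseline.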

[8] = BSK_3C_SRB: Viability Assessment in the BioMAP Diversity Plus: 3C Assay (AID 2283023); details: primary human endothelial cells (HUVEC);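 further: cells read 24 h after compound dosing; fitted both ways against DMSO so a hit may be signal rise or drop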
Outline: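 Cells were dosed with chemical, cultured 24 h, fixed with 10% TCA, stained with 0.1% SRB and read at 560 nm. Human umbilical vein endothelium was used; DMSO served as negative control and baseline.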

[9] = read-out: Matrix Metallopeptidase 1 (MMP1), MMP1 (gene 4312); assay: BSK_BE3C_MMP1: BioMAP Diversity Plus: BE3C Assay for Matrix Metallopeptidase 1 (MMP1) Biomarker Activity (AID 2283024); details: primary human bronchial epithelial cells; actives raise or lower the signal
Outline: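 Primary human bronchial epithelial cells were dosed with test chemicals, and MMP1 levels were measured by ELISA 24 h later. Data were fitted bidirectionally against DMSO as the negative control and activity baseline.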

[10] = BSK_3C_Vis: BioMAP Diversity Plus: 3C Assay for Morphology Visualization (AID 2283025); details: primary human endothelial cells (HUVEC);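 further: fitted both ways so gain or loss versus DMSO counts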
Outline: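 Human umbilical vein endothelial cells in the 3C system were imaged by light microscopy 24 h after chemical dosing to record cell morphology. Activity was fitted bidirectionally against DMSO as negative control and baseline; the endpoint serves as a background control.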

[11] = BSK_4H_SRB: Viability Assessment in the BioMAP Diversity Plus: 4H Assay (AID 2283027); details: primary human endothelial cells (HUVEC);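 further: cells exposed to compound for 24 h before staining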;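 on AC50: curves fitted both ways versus DMSO so AC50 may be loss or gain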
Outline: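 Human umbilical vein endothelial cells were dosed with chemical and, after 24 h, fixed with 10% TCA, stained with 0.1% sulforhodamine B, and read at 560 nm to give total protein as a cytotoxicity measure. Bidirectional fitting relative to DMSO control.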

[12] = BSK_BE3C_SRB: Viability Assessment in the BioMAP Diversity Plus: BE3C Assay (AID 2283028); details: primary human bronchial epithelial cells;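 on AC50: fitted both ways so AC50 may mark signal gain or loss versus DMSO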
Outline: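 Overt cytotoxicity was assessed as total protein in confluent human primary bronchial epithelial cultures 24 h after chemical addition, using 0.1% sulforhodamine B staining read at 560 nm.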

[13] = read-out: Thrombomodulin, THBD (gene 7056); assay: BSK_3C_Thrombomodulin: BioMAP Diversity Plus: 3C Assay for Thrombomodulin Biomarker Activity (AID 2283029); details: primary human endothelial cells (HUVEC); actives raise or lower the signal
Outline: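 Primary human umbilical vein endothelial cells (3C system) were exposed to chemical for 24 h, then thrombomodulin levels were measured by ELISA. Activity was fitted bidirectionally against the DMSO negative control as baseline.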

[14] = read-out: Urokinase-type plasminogen activator receptor (uPAR), PLAUR (gene 5329); assay: BSK_4H_uPAR: BioMAP Diversity Plus: 4H Assay for Urokinase-type plasminogen activator receptor (uPAR) Biomarker Activity (AID 2283030); details: primary human endothelial cells (HUVEC); actives raise or lower the signal
Outline: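 Chemicals are dosed onto human vascular endothelial primary cells (umbilical vein). After 24 h, uPAR is read by ELISA. Gain or loss of signal is fitted relative to DMSO.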

[15] = biological target: human Vitamin D Receptor (VDR), VDR (gene 7421) (UniProt P11473); assay: ATG_VDR_TRANS: Attagene TRANS-FACTORIAL HepG2 Assay for human Vitamin D Receptor (VDR) (AID 2283022; active means hit-call score of the fitted dose curve at least 0.9, where 1 is the maximum)
Sequence of human Vitamin D Receptor (VDR), VDR (gene 7421) (P11473 whole entry, looked up, the tested form may be a part): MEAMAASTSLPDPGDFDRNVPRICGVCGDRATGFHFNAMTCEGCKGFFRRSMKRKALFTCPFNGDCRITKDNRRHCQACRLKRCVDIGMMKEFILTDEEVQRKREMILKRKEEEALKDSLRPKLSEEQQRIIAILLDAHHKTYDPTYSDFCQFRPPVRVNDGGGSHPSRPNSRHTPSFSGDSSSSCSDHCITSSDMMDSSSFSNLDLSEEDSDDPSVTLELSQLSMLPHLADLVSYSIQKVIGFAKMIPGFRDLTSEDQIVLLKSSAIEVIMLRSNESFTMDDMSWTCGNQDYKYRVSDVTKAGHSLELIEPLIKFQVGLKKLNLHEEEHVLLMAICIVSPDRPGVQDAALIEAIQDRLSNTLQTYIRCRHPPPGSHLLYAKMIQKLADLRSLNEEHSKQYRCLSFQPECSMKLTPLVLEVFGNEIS
Outline: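 Fluorescence of labelled reporter cDNA fragments, resolved by capillary electrophoresis, gives mRNA induction after 24 h treatment of HepG2 cells carrying transfected Gal4-fusion reporter units. Activity is fitted in the positive direction with DMSO as baseline.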

[16] = read-out: Pselectin, SELP (gene 6403); assay: BSK_4H_Pselectin: BioMAP Diversity Plus: 4H Assay for Pselectin Biomarker Activity (AID 2283026); details: primary human endothelial cells (HUVEC); actives raise or lower the signal
Outline: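 Primary human umbilical vein endothelial cells were exposed to test chemical for 24 h, then cell-surface P-selectin was quantified by ELISA. Activity was fitted bidirectionally against DMSO as negative control and baseline.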

[17] = biological target: human Thyroid Receptor alpha (THRa1), THRA (gene 7067) (UniProt P10827); assay: ATG_THRa1_TRANS: Attagene TRANS-FACTORIAL HepG2 Assay for human Thyroid Receptor alpha (THRa1) (AID 2283014; active means hit-call score of the fitted dose curve at least 0.9, where 1 is the maximum)
Sequence of human Thyroid Receptor alpha (THRa1), THRA (gene 7067) (P10827 whole entry, looked up, the tested form may be a part): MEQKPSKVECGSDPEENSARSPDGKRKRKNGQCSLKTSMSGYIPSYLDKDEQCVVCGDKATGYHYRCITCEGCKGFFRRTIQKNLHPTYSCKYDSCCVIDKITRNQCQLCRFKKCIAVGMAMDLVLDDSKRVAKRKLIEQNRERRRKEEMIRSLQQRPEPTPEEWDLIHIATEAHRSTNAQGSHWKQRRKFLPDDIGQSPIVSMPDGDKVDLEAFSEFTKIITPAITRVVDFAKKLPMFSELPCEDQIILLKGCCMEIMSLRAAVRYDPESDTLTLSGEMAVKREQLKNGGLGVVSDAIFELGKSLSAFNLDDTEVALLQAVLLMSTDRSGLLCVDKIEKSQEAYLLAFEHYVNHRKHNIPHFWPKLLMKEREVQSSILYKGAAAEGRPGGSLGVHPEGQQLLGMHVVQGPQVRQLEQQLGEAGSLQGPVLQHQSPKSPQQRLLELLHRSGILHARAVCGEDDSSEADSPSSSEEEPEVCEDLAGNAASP
Outline: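 First, HepG2 cells receive multiple GAL4-UAS reporter units and the chimeric receptor. They are then dosed for 24 h, after which RNA is reverse-transcribed, amplified, labelled, HpaI-cut and sized by capillary electrophoresis; gain relative to DMSO is scored.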

[18] = biological target: human Retinoid X Receptor beta (RXRb), RXRB (gene 6257) (UniProt P28702); assay: ATG_RXRb_TRANS: Attagene TRANS-FACTORIAL HepG2 Assay for human Retinoid X Receptor beta (RXRb) (AID 2283013; active means hit-call score of the fitted dose curve at least 0.9, where 1 is the maximum)
Sequence of human Retinoid X Receptor beta (RXRb), RXRB (gene 6257) (P28702 whole entry, looked up, the tested form may be a part): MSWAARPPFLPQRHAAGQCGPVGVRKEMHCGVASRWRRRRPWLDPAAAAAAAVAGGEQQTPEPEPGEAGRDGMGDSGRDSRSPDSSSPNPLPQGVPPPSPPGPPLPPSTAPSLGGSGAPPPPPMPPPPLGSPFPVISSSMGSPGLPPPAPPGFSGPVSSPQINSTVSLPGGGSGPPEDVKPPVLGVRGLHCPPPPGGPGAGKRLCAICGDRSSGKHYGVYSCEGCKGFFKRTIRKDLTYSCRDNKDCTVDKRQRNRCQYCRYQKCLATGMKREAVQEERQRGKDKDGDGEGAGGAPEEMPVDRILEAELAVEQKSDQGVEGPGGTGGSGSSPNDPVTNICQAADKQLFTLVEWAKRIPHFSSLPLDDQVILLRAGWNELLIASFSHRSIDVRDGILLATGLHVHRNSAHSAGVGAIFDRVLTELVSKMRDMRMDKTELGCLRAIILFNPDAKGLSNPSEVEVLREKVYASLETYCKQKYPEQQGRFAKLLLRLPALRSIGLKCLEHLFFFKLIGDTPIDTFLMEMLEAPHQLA
Outline: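 HepG2 cells transiently transfected with multiplexed reporter units driven by GAL4-UAS and exogenous chimeric NR-Gal4 proteins; treated 24 h. Reporter mRNA measured by RT-PCR, 6-FAM labelling and capillary electrophoresis; gain-of-signal fitted versus DMSO baseline.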

[19] = read-out: Monokine induced gamma interferon (MIG), CXCL9 (gene 4283); assay: BSK_3C_MIG: BioMAP Diversity Plus: 3C Assay for Monokine induced gamma interferon (MIG) Biomarker Activity (AID 2283021); details: primary human endothelial cells (HUVEC); actives raise or lower the signal
Outline: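 Primary human umbilical vein endothelial cells in the 3C system were exposed to chemical for 24 h, after which MIG was quantified by ELISA. Activity was fitted bidirectionally against DMSO as negative control and baseline.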

Sequence of E-selectin (Homo sapiens) (P16581 whole entry, looked up): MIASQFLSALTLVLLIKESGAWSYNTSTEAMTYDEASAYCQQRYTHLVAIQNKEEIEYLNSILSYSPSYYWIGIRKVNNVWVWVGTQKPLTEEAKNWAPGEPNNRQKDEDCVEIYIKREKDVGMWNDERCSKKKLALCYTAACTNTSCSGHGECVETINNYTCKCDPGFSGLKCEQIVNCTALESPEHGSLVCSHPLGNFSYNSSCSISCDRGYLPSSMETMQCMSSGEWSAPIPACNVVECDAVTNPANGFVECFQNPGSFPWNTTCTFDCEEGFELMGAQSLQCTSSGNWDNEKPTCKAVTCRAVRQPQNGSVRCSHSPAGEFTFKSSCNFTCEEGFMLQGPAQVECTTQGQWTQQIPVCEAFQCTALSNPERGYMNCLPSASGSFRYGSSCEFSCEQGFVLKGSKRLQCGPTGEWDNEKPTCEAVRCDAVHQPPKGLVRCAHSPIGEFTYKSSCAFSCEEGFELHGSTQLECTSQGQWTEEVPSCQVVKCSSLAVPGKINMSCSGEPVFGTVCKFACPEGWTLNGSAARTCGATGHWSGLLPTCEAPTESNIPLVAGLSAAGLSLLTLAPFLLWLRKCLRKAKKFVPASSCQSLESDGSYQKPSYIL

CCC12COCN1COC2
outcome [1]: inactive
outcome [2]: inactive
outcome [3]: inactive
outcome [4]: inactive
outcome [5]: inactive
outcome [6]: inactive
outcome [7]: inactive
outcome [8]: inactive
outcome [9]: inactive
outcome [10]: inactive
outcome [11]: inactive
outcome [12]: inactive
outcome [13]: inactive
outcome [14]: inactive

Clc1ccccc1Cl
outcome [2]: inactive
outcome [3]: inactive
outcome [4]: inactive
outcome [5]: inactive
outcome [6]: inactive
outcome [7]: inactive
outcome [15]: inactive
outcome [8]: inactive
outcome [9]: inactive
outcome [10]: inactive
outcome [16]: inactive
outcome [11]: inactive
outcome [12]: inactive
outcome [13]: inactive
outcome [14]: inactive

C[N+](C)(C)CC1CO1 (configuration not stated)
outcome [17]: inactive
outcome [2]: inactive
outcome [3]: inactive
outcome [4]: inactive
outcome [5]: inactive
outcome [6]: inactive
outcome [7]: inactive
outcome [8]: inactive
outcome [9]: inactive
outcome [10]: inactive
outcome [11]: inactive
outcome [12]: inactive
outcome [13]: inactive
outcome [14]: inactive

CCCCCOC(=O)c1ccccc1C(=O)OCCCCC
outcome [18]: inactive
outcome [2]: inactive
outcome [3]: inactive
outcome [4]: inactive
outcome [5]: inactive
AC50 [6]: 20 µM (active)
outcome [7]: inactive
AC50 [8]: 32.2 µM (active)
outcome [9]: inactive
AC50 [10]: 39 µM (active)
AC50 [16]: 20 µM (active)
outcome [11]: inactive
outcome [12]: inactive
outcome [13]: inactive
outcome [14]: inactive

O=C(N[C@H](c1ccccc1)[C@@H]1CN2CCC1CC2)c1c(Cl)ccc(C(F)(F)F)c1Cl
outcome [18]: inactive
outcome [2]: inactive
AC50 [3]: 44.5 µM (active)
AC50 [4]: 14.3 µM (active)
outcome [5]: inactive
outcome [6]: inactive
AC50 [7]: 19 µM (active)
outcome [19]: inactive
outcome [15]: inactive
AC50 [8]: 29.7 µM (active)
AC50 [9]: 44.2 µM (active)
AC50 [10]: 14.5 µM (active)
outcome [16]: inactive
outcome [11]: inactive
AC50 [12]: 27.4 µM (active)
AC50 [13]: 29.7 µM (active)
AC50 [14]: 17.3 µM (active)

CCN(CC)CCO
outcome [1]: inactive
outcome [18]: inactive
outcome [2]: inactive
outcome [3]: inactive
outcome [4]: inactive
outcome [5]: inactive
outcome [6]: inactive
outcome [7]: inactive
outcome [8]: inactive
outcome [9]: inactive
outcome [10]: inactive
outcome [11]: inactive
outcome [12]: inactive
outcome [13]: inactive
outcome [14]: inactive

CCC(C)c1ccc(O)cc1 (configuration not stated)
AC50 [18]: 100 µM (active)
outcome [2]: inactive
outcome [3]: inactive
outcome [4]: inactive
outcome [5]: inactive
outcome [6]: inactive
outcome [7]: inactive
outcome [19]: inactive
outcome [8]: inactive
outcome [9]: inactive
outcome [10]: inactive
outcome [11]: inactive
outcome [12]: inactive
outcome [13]: inactive
outcome [14]: inactive

COP(=S)(OC)SCN1C(=O)c2ccccc2C1=O
outcome [18]: inactive
outcome [2]: inactive
outcome [3]: inactive
outcome [4]: inactive
outcome [5]: inactive
outcome [6]: inactive
outcome [7]: inactive
outcome [19]: inactive
outcome [8]: inactive
outcome [9]: inactive
outcome [10]: inactive
outcome [11]: inactive
outcome [12]: inactive
outcome [13]: inactive
outcome [14]: inactive

CC(C)(O)c1cnn2c(-c3ccc(F)c(-c4c(F)cccc4C#N)c3)cnc2n1
outcome [1]: inactive
outcome [2]: inactive
AC50 [3]: 31.6 µM (active)
AC50 [4]: 26.4 µM (active)
outcome [5]: inactive
AC50 [6]: 30.4 µM (active)
AC50 [7]: 20 µM (active)
outcome [19]: inactive
AC50 [8]: 30.4 µM (active)
outcome [9]: inactive
AC50 [10]: 37.5 µM (active)
AC50 [11]: 28.9 µM (active)
AC50 [12]: 29.6 µM (active)
AC50 [13]: 22.7 µM (active)
outcome [14]: inactive

CN(C)[C@@H]1C(=O)C(C(N)=O)=C(O)[C@@]2(O)C(=O)C3=C(O)c4c(O)cccc4[C@@](C)(O)[C@H]3C[C@@H]12
outcome [17]: inactive
outcome [2]: inactive
outcome [3]: inactive
outcome [4]: inactive
outcome [5]: inactive
outcome [6]: inactive
outcome [7]: inactive
outcome [19]: inactive
outcome [8]: inactive
outcome [9]: inactive
outcome [10]: inactive
outcome [11]: inactive
outcome [12]: inactive
outcome [13]: inactive
outcome [14]: inactive

CN(C)c1ccccc1
outcome [1]: inactive
outcome [17]: inactive
outcome [2]: inactive
outcome [3]: inactive
outcome [4]: inactive
outcome [5]: inactive
outcome [6]: inactive
outcome [7]: inactive
outcome [15]: inactive
outcome [8]: inactive
outcome [9]: inactive
outcome [10]: inactive
outcome [11]: inactive
outcome [12]: inactive
outcome [13]: inactive
outcome [14]: inactive

CC(C)(C)OOC(C)(C)CCC(C)(C)OOC(C)(C)C
outcome [1]: inactive
AC50 [18]: 16.4 µM (active)
outcome [2]: inactive
outcome [3]: inactive
outcome [4]: inactive
outcome [5]: inactive
outcome [6]: inactive
outcome [7]: inactive
outcome [19]: inactive
outcome [8]: inactive
outcome [9]: inactive
outcome [10]: inactive
outcome [11]: inactive
outcome [12]: inactive
outcome [13]: inactive
outcome [14]: inactive

CN(C)C(=O)Nc1ccc(Cl)cc1
outcome [1]: inactive
outcome [17]: inactive
outcome [2]: inactive
outcome [3]: inactive
outcome [4]: inactive
outcome [5]: inactive
outcome [6]: inactive
outcome [7]: inactive
outcome [8]: inactive
outcome [9]: inactive
outcome [10]: inactive
outcome [11]: inactive
outcome [12]: inactive
outcome [13]: inactive
outcome [14]: inactive
